# Tested on: Perkinsus marinus PRA240
# Assay: ATP content (proliferation) relative to DMSO control; higher = more parasite growth (less inhibition)
# Details: 20 µM; 4 days
# Procedure: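 Perkinsus marinus PRA240 trophozoites (2-5x10^6 cells/ml, 100 µl, 96-well) were exposed once to MMV Malaria Box compounds at 20 µM (0.1% DMSO) in triplicate. ATP content (ATPlite bioluminescence) was read at day 4 post-exposure and normalised to DMSO + cells control wells (100% activity). Compounds were identified by joining plate and well to the Malaria Box list.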
row,SMILES,ATP content [%]
1,COc1ccc(CN2CCCC(C(=O)c3ccc(C(F)(F)F)cc3)C2)c(O)c1 (stereo unspecified),117
2,CC(C)c1ccc(CNCC(O)c2ccccc2)cc1 (stereo unspecified),117
3,Oc1c2c(nc3ccccc13)CCCC2,42.5
4,CCOc1ccccc1NC(=O)CN1CCN(C(=O)c2ccco2)CC1,66.6
5,CCN(CC)CCNc1ccnc2cc3ccccc3cc12,107
6,O=C(Nc1ccsc1C(=O)NC1CCCCC1)c1ccc(F)cc1,90
7,CCCCCCn1c(=N)n(CC(O)COc2cccc(C)c2)c2ccccc21 (stereo unspecified),96.7
8,COc1cccc(Cn2c(Oc3ccccc3)nc3c2c(=O)n(C)c(=O)n3C)c1,106
9,O=C(Cc1ccccc1)NC(c1ccc(Cl)cc1)c1c(O)ccc2ccccc12 (stereo unspecified),36
10,O=C(NC(c1ccccc1)c1ccc2cccnc2c1O)c1ccccc1 (stereo unspecified),26.3
11,CCN(CC)CCNc1ncnc2c1[nH]c1ccc(Br)cc12,141
12,Cc1cc(C)c2nc(N3CCC(C(=O)NCCCN4CCC(N5CCCCC5)CC4)CC3)sc2c1,135
13,O=C(Nc1ccc(Cl)c(Cl)c1)Nc1ccc(Cl)c(Cl)c1,91.6
14,COc1nc(Nc2ccc(C(C)C)cc2)nc(OC)n1,125
15,CCOc1ccc(CN2CCN(CC(O)COc3ccc(OCC(O)CN4CCN(Cc5ccc(OCC)cc5)CC4)cc3)CC2)cc1 (stereo unspecified),137
16,Cc1ccc(C)c(Cn2c(N3CCC(C(=O)NCc4cccs4)CC3)nc3ccccc32)c1,154
17,CC(Oc1ccc(NC(=O)c2cccs2)cc1)C(=O)c1ccc(Cl)cc1 (stereo unspecified),55.4
18,Cc1ccc(Cn2c(N3CCC(C(=O)NCc4cccs4)CC3)nc3ccccc32)cc1,106
19,OC(Cn1nnc2ccccc21)Cn1c2ccc(Br)cc2c2cc(Br)ccc21 (stereo unspecified),135
20,CCCCc1c(CCC)c(=N)c2ccccc2n1C,95.4
21,CCOc1ccc(C=Cc2nc(=O)c3ccccc3o2)cc1,14.6
